# Measurements as given in the supplement of paper PMC6607015.
# Structures can show the parent of a compound that is named as a salt.
# System: HeLa MZ
# Experiment: filipin (cholesterol) integrated intensity within LBPA endosomes, Z-score; higher = more cholesterol in LBPA endosomes
# Conditions: compound concentration in added solution (µM; 5 µl added to 20 µl cells): 10; 18 h
# In short: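 HeLa MZ or A431 cells were plated at 3,500 per well in 20 µl over 5 µl of 10 µM compound solution in duplicate 384-well imaging plates and fixed in 4% PFA after 18 h. Staining used the 6C4 anti-LBPA antibody, filipin, propidium iodide and CellTracker green, with four 20× images captured per well. MetaXpress segmentation measured integrated LBPA or filipin intensity per cell, across the whole cell or inside LBPA endosomes, and AcuityXpress normalised these into Z-scores.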
row,Compound,filipin (z-score)
1,CC(=O)Oc1cc(C(F)(F)F)ccc1C(=O)O [Triflusal],-0.544
2,O=C(CCCN1CCC(O)(c2ccc(Br)cc2)CC1)c1ccc(F)cc1 [Bromperidol],1.82
3,CCOc1ccccc1OCC1CNCCO1 (stereo not given) [Viloxazine hydrochloride],-0.261
4,N=C(N)NC(=N)NCCc1ccccc1 [Phenformin hydrochloride],-0.335
5,N=C(N)NC(=O)Cc1c(Cl)cccc1Cl [Guanfacine hydrochloride],0.00861
6,N[C@@H](Cc1cc(I)c(Oc2ccc(O)c(I)c2)c(I)c1)C(=O)O [Liothyronine],-0.592
7,Cc1onc(-c2c(Cl)cccc2Cl)c1C(=O)N[C@@H]1C(=O)N2[C@@H]1SC(C)(C)[C@@H]2C(=O)O [Dicloxacillin sodium salt hydrate],-0.582
8,CCCC(=O)Nc1ncnc2c1ncn2[C@@H]1O[C@@H]2COP(=O)(O)O[C@H]2[C@H]1OC(=O)CCC [Bucladesine sodium salt],-0.372
9,c1ccc2c(CC3=NCCN3)cccc2c1 [Naphazoline hydrochloride],0.0798
10,NC(=O)c1cc[n+](CC2=C(C(=O)[O-])N3C(=O)[C@@H](NC(=O)[C@@H](c4ccccc4)S(=O)(=O)O)[C@H]3SC2)cc1 [Cefsulodin sodium salt],-0.398
11,CCN[C@H]1C[C@H](C)S(=O)(=O)c2sc(S(N)(=O)=O)cc21 [Dorzolamide hydrochloride],-0.217
12,CN(C)CCOc1ccc(/C(=C(/CCCl)c2ccccc2)c2ccccc2)cc1 [Toremifene],3.94
13,CN(C)C(=O)C(CCN1CCC(O)(c2ccc(Cl)cc2)CC1)(c1ccccc1)c1ccccc1 [Loperamide hydrochloride],3.57
14,CCn1cc(C(=O)O)c(=O)c2cc(F)c(N3CCN(C)CC3)cc21 [Pefloxacine],-0.621
15,Cc1ccc2c(c1)c1c3n2CCNC3CCC1 (stereo not given) [Pirlindole mesylate],0.263
16,CCS(=O)(=O)CCn1c([N+](=O)[O-])cnc1C [Tinidazole],-0.524
17,Cc1ccc(Cl)c(Nc2ccccc2C(=O)O)c1Cl [Meclofenamic acid sodium salt monohydrate],-0.606
18,CN1CCCN=C1/C=C/c1cccs1 [Pyrantel tartrate],-0.677
19,"CC(C)NCC(O)c1ccc(O)c(O)c1 (single isomer, unassigned; (-)) [(-)-Isoproterenol hydrochloride]",-0.467
20,CCCCN(CCCC)CCC(O)c1cc2c(Cl)cc(Cl)cc2c2cc(C(F)(F)F)ccc12 (stereo not given) [Halofantrine hydrochloride],0.413

row,Compound,filipin (z-score)
1,C#Cc1cccc(Nc2ncnc3cc(OCCOC)c(OCCOC)cc23)c1 [Erlotinib],0.831
2,CN1CCN(C(c2ccccc2)c2ccc(Cl)cc2)CC1 (stereo not given) [Chlorcyclizine hydrochloride],0.687
3,CC(C)[C@H](N)C(=O)OCCOCn1cnc2c(=O)nc(N)[nH]c21 [Valacyclovir hydrochloride],-0.357
4,CN[C@H](CC(C)C)C(=O)N[C@H]1C(=O)N[C@@H](CC(N)=O)C(=O)N[C@H]2C(=O)N[C@H]3C(=O)N[C@H](C(=O)N[C@H](C(=O)O)c4cc(O)cc(O)c4-c4cc3ccc4O)[C@H](O)c3ccc(c(Cl)c3)Oc3cc2cc(c3O[C@@H]2O[C@H](CO)[C@@H](O)[C@H](O)[C@H]2O[C@H]2C[C@](C)(N)[C@H](O)[C@H](C)O2)Oc2ccc(cc2Cl)[C@H]1O [Vancomycin hydrochloride],-0.35
5,Nc1ccc(S(=O)(=O)NC(=O)c2ccccc2)cc1 [Sulfabenzamide],-0.401
6,Nc1ccc(S(=O)(=O)Nc2ccc(Cl)nn2)cc1 [Sulfachloropyridazine],-0.56
7,CCN(CC)CCOC(=O)C(c1ccccc1)C1CCCCC1 (stereo not given) [Drofenine hydrochloride],1.12
8,N=C(N)NCCN1CCCCCCC1 [Guanethidine sulfate],-0.454
9,Cc1cc(-n2c(=O)[nH]c(=O)n(C)c2=O)ccc1Oc1ccc(SC(F)(F)F)cc1 [Toltrazuril],-0.457
10,CN(C)CCC=C1c2ccccc2COc2ccccc21 [Doxepin hydrochloride],1.18
11,CN1CCCCC1CCN1c2ccccc2Sc2ccc([S+](C)[O-])cc21 (stereo not given) [Mesoridazine besylate],1.37
12,CN1CCC(=C2c3ccccc3C=Cc3ccccc32)CC1 [Cyproheptadine hydrochloride],0.976
13,Cc1cccc(C)c1NC(=O)C(C)N (stereo not given) [Tocainide hydrochloride],-0.603
14,CS(=O)(=O)Nc1ccc([N+](=O)[O-])cc1Oc1ccccc1 [Nimesulide],-0.716
15,COC(=O)C1=C(C)NC(C)=C(C(=O)OCC(C)C)C1c1ccccc1[N+](=O)[O-] (stereo not given) [Nisoldipine],-0.481
16,CCCCNc1c(C(=O)OCC)c(C)nc2c1cnn2CC [Tracazolate hydrochloride],0.287
17,CN(N=O)C(=O)N[C@@H](C=O)[C@@H](O)[C@H](O)[C@H](O)CO [Streptozotocin],-0.51
18,NS(=O)(=O)c1cc2c(cc1Cl)NCNS2(=O)=O [Hydrochlorothiazide],-0.419
19,NCc1ccccc1CC(=O)N[C@@H]1C(=O)N2C(C(=O)O)=C(CSc3nnnn3CC(=O)O)CS[C@H]12 [Ceforanide],-0.563
20,COc1cc2nc(N(C)CCCNC(=O)C3CCCO3)nc(N)c2cc1OC (stereo not given) [Alfuzosin hydrochloride],0.128
